Hits are enriched below; roughly 19% of the tested compounds scored in any of these assays.
TGFb SMAD3 inh = TGF-b pathway inhibition. HepG2 CAGA-GFP TGF-b/SMAD3 reporter, GFP fluorescence, 18 h; TGF-beta stimulated, 500 pg/mL final. Potency, µM (top dose mostly 46.1 µM), without a hit: at the highest dose activity, negative = inhibition, hits mostly inhibitors. 410,000 compounds, 1.2% hits. AID 588855; note: potency is the fitted concentration of half-maximal effect; % is set by controls: 0 for no effect and ±100 for the full control effect; nearly all actives have a fitted effect of over 65% in size
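Using HEPG2 CAGA-GFP reporter cells at 1000 cells/well, we pinned test compounds, stimulated with recombinant TGF-beta (500 pg/mL final) and measured total well GFP after 18 h.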
S-ASM inh = blocks human secretory acid sphingomyelinase; P17405; placental ASM, HMU-PC fluorogenic substrate, 60 min; Potency, µM (top dose mostly 57.5 µM), for inactives: at the top dose activity change, negative = inhibition, actives largely listed as inhibitors; 340,000 compounds, 0.006% hits; note: potency is the fitted concentration of half-maximal effect
Target sequence (P17405 47-631 limits assumed): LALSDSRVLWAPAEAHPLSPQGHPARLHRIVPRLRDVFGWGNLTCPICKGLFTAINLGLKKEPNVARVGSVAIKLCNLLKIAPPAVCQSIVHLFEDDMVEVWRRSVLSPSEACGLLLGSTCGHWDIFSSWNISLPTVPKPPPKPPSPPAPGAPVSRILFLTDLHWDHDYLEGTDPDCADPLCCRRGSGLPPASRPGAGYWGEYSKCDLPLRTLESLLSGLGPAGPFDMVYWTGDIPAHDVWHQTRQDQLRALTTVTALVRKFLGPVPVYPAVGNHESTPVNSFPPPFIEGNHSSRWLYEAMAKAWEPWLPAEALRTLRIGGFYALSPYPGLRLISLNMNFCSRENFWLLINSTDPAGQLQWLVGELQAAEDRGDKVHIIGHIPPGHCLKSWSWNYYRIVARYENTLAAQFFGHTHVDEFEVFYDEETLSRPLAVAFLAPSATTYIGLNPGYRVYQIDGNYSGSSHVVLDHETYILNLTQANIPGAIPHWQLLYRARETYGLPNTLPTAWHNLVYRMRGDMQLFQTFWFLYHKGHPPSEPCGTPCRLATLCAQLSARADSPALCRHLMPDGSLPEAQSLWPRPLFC
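Steps: dispense placental human ASM, pin compound, wait 10 min at room temperature, add HMU-PC0 substrate at 9 uM final, incubate 60 min at 37 °C, add stop solution raising pH to 10, read fluorescence.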
HepG2 viability = counter-screen for TGF-b inhibitors: cytotoxicity in HepG2 cells. HepG2 CAGA-GFP viability, ATP luminescence, 18 h. 410,000 compounds, 0.76% hits. Potency, µM (titrated, usually from 46.1 µM), for the others: top-dose activity change, negative = cytotoxicity, hits mostly cytotoxic; note: potency is the fitted concentration of half-maximal effect
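CellTiter-Glo luminescence gave cytotoxicity after 18 hours at 37 degrees C. The cells were HepG2 CAGA-GFP in 1% FBS DMEM, stimulated with 500 pg/mL TGF-beta after compound addition. %Activity was normalised to no-cell wells (complete cell-killing) and DMSO (no toxicity), and curves were fitted and classified.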
IL1B secr inh = inflammasome signaling inhibition, IL-1 beta readout. AID 743279. activity change, % at 57.5 µM. THP-1 LPS/ATP IL-1B secretion, AlphaLISA, 16 h; active compounds read low. 360,000 compounds, 4.7% hits; in the data active = activity change below about -50%; inconclusive = mostly about -30% to -49%; note: % is set by controls: 0 for no effect and ±100 for the full control effect
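THP-1 cells pretreated 1 hr with compounds (up to 57.5 uM final), then stimulated with LPS (250 ng/mL final) plus ATP (1.25 mM final); secreted IL-1B measured by AlphaLISA after 16 hr, decreased signal indicating inhibition.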
DT40 TDP1 no CPT = qHTS for Inhibitors of human tyrosyl-DNA phosphodiesterase 1 (TDP1): qHTS in cells in absence of CPT; DT40 Tdp1-/- hTDP1 cells, no CPT, ATP luminescence, 48 h; Potency, µM (highest dose often 46.2 µM), for the others: at the highest dose activity change, negative = growth inhibition, usual class: inhibitors; 420,000 compounds, 15% hits; AID 686978, 2013; note: potency is the fitted concentration of half-maximal effect; % is set by controls: 0 for no effect and ±100 for the full control effect; nearly all actives have a fitted effect of over 55% in size
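Seeded 400 DT40-hTDP1 cells/well (vehicle DMSO, no 20 nM CPT); pinned compounds; ≥48 hr at 37 °C; CellTiter-Glo luminescence as viability measure.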
DT40 TDP1 CPT = growth inhibition of DT40 Tdp1-/-;hTDP1 cells with camptothecin (screen for TDP1 inhibitors); chicken DT40 Tdp1-/-;hTDP1 cells + 20 nM CPT, ATP luminescence, 48 h; Potency, µM (highest dose often 46.2 µM), for inactives: at the top dose activity change, negative = growth inhibition, actives largely listed as inhibitors; 420,000 compounds, 12% hits; note: potency is the fitted concentration of half-maximal effect; % is set by controls: 0 for no effect and ±100 for the full control effect; nearly all actives have a fitted effect of over 55% in size
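Cell growth measured by CellTiter-Glo luminescence after a minimum 48 h, 37 C compound exposure with 20 nM CPT in Tdp1-knockout DT40 cells stably expressing hTDP1, seeded 400/well; qHTS titration format.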
An asterisk follows results filed as active. Unless noted, calls come from the whole dose curve; as a rule, active = well fitted curve in the direction sought with a large enough effect; inconclusive = small, poorly fitted or top-dose-only effect, or another doubt; inactive = no such curve, though single readings can be large; an effect the other way counts as inactive or inconclusive.

For COc1cccc(Oc2coc3cc(OC(=O)N(C)C)ccc3c2=O)c1 the results were TGFb SMAD3 inh -18%, S-ASM inh 0%, HepG2 viability -44%, IL1B secr inh -22, DT40 TDP1 no CPT inconclusive and DT40 TDP1 CPT inconclusive.
`CC(C)CN1CC2(CCN(C(=O)c3ccncc3)CC2)C1` gave DT40 TDP1 no CPT 4% and DT40 TDP1 CPT -15%.
For COC(=O)C1=C(c2ccc(-c3ccccc3)c(F)c2)C[C@@H]2CC[C@H]1N2C(=O)NCc1cccc2ccccc12 the results were TGFb SMAD3 inh -4%, S-ASM inh -18%, HepG2 viability -14%, IL1B secr inh 11, DT40 TDP1 no CPT 23µM* and DT40 TDP1 CPT 23µM*.
Screening CC(C)CCn1c(=O)c(C(=O)Nc2ccccc2S(N)(=O)=O)c(O)c2ccccc21 returned TGFb SMAD3 inh 20µM*, S-ASM inh -1%, HepG2 viability -16%, IL1B secr inh 2, DT40 TDP1 no CPT 5.2µM* and DT40 TDP1 CPT 4.6µM*.
`O=c1[nH]c2ccccc2n1C1CCN(Cc2ccc(-c3nc4ccccc4nc3-c3ccccc3)cc2)CC1` gave IL1B secr inh 0, DT40 TDP1 no CPT 15µM* and DT40 TDP1 CPT 12µM*.
Clc1cccc(C(c2ccc3nc[nH]c3c2)n2ccnc2)c1 (stereo unspecified) was read as DT40 TDP1 no CPT 27µM* and DT40 TDP1 CPT inconclusive.
For Cc1[nH]c2ccccc2c1C1=CCNCC1 the results were TGFb SMAD3 inh inconclusive, S-ASM inh 2%, HepG2 viability -4%, IL1B secr inh -1, DT40 TDP1 no CPT inconclusive and DT40 TDP1 CPT inconclusive.
C[C@]12CCC(=O)C=C1CC[C@@H]1C2CC[C@]2(C)C(=O)CCC12 (stereo partly specified) was read as TGFb SMAD3 inh 25%, S-ASM inh 3%, HepG2 viability -16%, IL1B secr inh -16, DT40 TDP1 no CPT -16% and DT40 TDP1 CPT -10%.
Screening Fc1ccc(N2CCN(c3ncnc4c3nc3n4CCCCC3)CC2)cc1 returned TGFb SMAD3 inh inconclusive, HepG2 viability 3%, DT40 TDP1 no CPT 18µM* and DT40 TDP1 CPT -19%.
[O]=[Cr](=[O])([OH])[O][Cr](=[O])(=[O])[OH] was read as DT40 TDP1 no CPT 17µM* and DT40 TDP1 CPT inconclusive.
`Cc1cccc(-n2c(-c3ccco3)nc3ccccc3c2=O)c1C` gave TGFb SMAD3 inh -19%, S-ASM inh -2%, HepG2 viability -13%, IL1B secr inh -7, DT40 TDP1 no CPT 16µM* and DT40 TDP1 CPT 8.2µM*.
`C=C(C)CSc1nnc([C@@H](N)Cc2c[nH]c3ccccc23)o1` gave TGFb SMAD3 inh 11%, S-ASM inh -1%, HepG2 viability -15%, IL1B secr inh 5, DT40 TDP1 no CPT -22% and DT40 TDP1 CPT -11%.
`Cc1nc(N)sc1CCN` gave DT40 TDP1 no CPT -7% and DT40 TDP1 CPT inconclusive.
COc1ccccc1C1CC2CCC(C1OC(C)=O)N2Cc1ccccc1 (stereo unspecified) was read as TGFb SMAD3 inh 0%, S-ASM inh -1%, HepG2 viability -5%, IL1B secr inh 7, DT40 TDP1 no CPT inconclusive and DT40 TDP1 CPT inconclusive.
